According to the supplement of paper PMC10849652:
The full data set covers some 7,900 targets. This sample favours those with a hit. About 0.6% of all pairs of compound and target were hits.

Legend:
Assay in all cases: log2 fold change, soluble protein after heating vs DMSO (PISA); higher = thermal stabilisation; K562 cells, 10 uM, 30 min; active = over 0.2 and 3.5 SD of the protein, either way, in both replicates (recomputed)
bafetinib = compound: Cc1ccc(NC(=O)c2ccc(CN3CC[C@H](N(C)C)C3)c(C(F)(F)F)c2)cc1Nc1nccc(-c2cncnc2)n1 [bafetinib]
Summary of the method: (§1)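 For each measurement, 10 μM compound was applied for 30 min to K562 cells at 2×10^6 cells/mL. Aliquots were heated for 3 min across 48°C-58°C, pooled, and extracted in PBS with 0.5% NP-40 at 4°C; the supernatant after 21,000xg for 90 min was soluble protein. This was quantified by TMTpro 16plex LC-MS/MS with channel sums equalised, and thermal stability was reported relative to control samples from duplicates, on a log2 fold-change scale.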

[1] = compound: Cc1cccc(CC(=O)N2CCc3c2ccc(-c2cn(C)c4ncnc(N)c24)c3F)n1
Summary of the method: as §1

nilotinib = compound: Cc1cn(-c2cc(NC(=O)c3ccc(C)c(Nc4nccc(-c5cccnc5)n4)c3)cc(C(F)(F)F)c2)cn1 [nilotinib]
Summary of the method: as §1

[2] = compound: Cc1nc(Nc2n[nH]c3c2CN(C(=O)N[C@H](CN(C)C)c2ccccc2)C3(C)C)c2sccc2n1
Summary of the method: as §1

dasatinib = compound: Cc1nc(Nc2ncc(C(=O)Nc3c(C)cccc3Cl)s2)cc(N2CCN(CCO)CC2)n1 [dasatinib]
Summary of the method: as §1

[3] = compound: Cc1ncc(-c2ccnc(Nc3ccc(S(C)(=O)=O)cc3)n2)n1C(C)C
Summary of the method: as §1

[4] = compound: Cn1cc(-c2ccc3c(c2)CCN3C(=O)Cc2cccc(C(F)(F)F)c2)c2c(N)ncnc21
Summary of the method: as §1

[5] = compound: Cn1cc(-c2ccc3nnc(C(F)(F)c4ccc5ncccc5c4)n3n2)cn1
Summary of the method: as §1

tipifarnib = compound: Cn1cncc1[C@@](N)(c1ccc(Cl)cc1)c1ccc2c(c1)c(-c1cccc(Cl)c1)cc(=O)n2C [tipifarnib]
Summary of the method: as §1

mubritinib = compound: FC(F)(F)c1ccc(/C=C/c2nc(COc3ccc(CCCCn4ccnn4)cc3)co2)cc1 [mubritinib]
Summary of the method: as §1

[6] = compound: NC(=O)Nc1cc(-c2cccc(F)c2)sc1C(=O)N[C@H]1CCCNC1
Summary of the method: as §1

[7] = compound: NC(=O)c1cnc(N[C@@H]2CCCC[C@@H]2N)nc1Nc1cccc(-n2nccn2)c1
Summary of the method: as §1

[8] = compound: NC1(c2ccc(-c3nc4ccn5c(=O)[nH]nc5c4cc3-c3ccccc3)cc2)CCC1
Summary of the method: as §1

[9] = compound: NCC(=O)Nc1ccc(-n2nc(C(F)(F)F)cc2-c2ccc3c(ccc4ccccc43)c2)cc1
Summary of the method: as §1

entinostat = compound: Nc1ccccc1NC(=O)c1ccc(CNC(=O)OCc2cccnc2)cc1 [entinostat]
Summary of the method: as §1

vorinostat = compound: O=C(CCCCCCC(=O)Nc1ccccc1)NO [vorinostat]
Summary of the method: as §1

citarinostat = compound: O=C(CCCCCCNC(=O)c1cnc(N(c2ccccc2)c2ccccc2Cl)nc1)NO [citarinostat]
Summary of the method: as §1

silmitasertib = compound: O=C(O)c1ccc2c(c1)nc(Nc1cccc(Cl)c1)c1ccncc12 [silmitasertib]
Summary of the method: as §1

[10] = compound: O=C1NC(=O)C(c2cnc3ccccn23)=C1c1cn2c3c(cc(F)cc13)CN(C(=O)N1CCCCC1)CC2
Summary of the method: as §1

[11] = compound: c1cc(OCCN2CCCCC2)cc(-c2n[nH]c3ccc(-c4nnc[nH]4)cc23)c1
Summary of the method: as §1

Measured: log2 fold change

ATG9A (UniProt Q7Z3C6)
inactive: bafetinib -0.048 | [1] -0.013 | nilotinib -0.04 | [2] -0.108 | dasatinib -0.046 | [3] -0.014 | [4] 0.06 | [5] -0.022 | tipifarnib 0.168 | mubritinib 0.042 | [6] 0.019 | [7] 0 | [8] -0.262 | [9] 0.038 | entinostat 0.008 | vorinostat 0.061 | citarinostat 0.059 | silmitasertib -0.023 | [10] 0.019 | [11] -0.013

ARL6IP6 (UniProt Q8N6S5)
inactive: bafetinib -0.096 | [1] 0.024 | nilotinib -0.027 | [2] 0.019 | dasatinib 0.098 | [3] 0.036 | [4] 0.012 | [5] -0.186 | tipifarnib -0.054 | mubritinib 0.04 | [6] -0.085 | [7] -0.125 | [8] -0.073 | [9] -0.015 | entinostat -0.021 | vorinostat -0.007 | citarinostat -0.058 | silmitasertib -0.014 | [10] 0.011 | [11] -0.059

AARS2 (UniProt Q5JTZ9)
inactive: bafetinib -0.07 | [1] 0.011 | nilotinib -0.085 | [2] -0.047 | dasatinib -0.184 | [3] -0.036 | [4] 0.052 | [5] 0.05 | tipifarnib -0.063 | mubritinib -0.143 | [6] -0.029 | [7] -0.018 | [8] -0.212 | [9] -0.086 | entinostat 0.045 | vorinostat 0.015 | citarinostat 0.037 | silmitasertib -0.051 | [10] -0.026 | [11] 0.06

AHCYL1 (UniProt O43865)
UniProt O43865, sequence (O43865 whole entry, looked up): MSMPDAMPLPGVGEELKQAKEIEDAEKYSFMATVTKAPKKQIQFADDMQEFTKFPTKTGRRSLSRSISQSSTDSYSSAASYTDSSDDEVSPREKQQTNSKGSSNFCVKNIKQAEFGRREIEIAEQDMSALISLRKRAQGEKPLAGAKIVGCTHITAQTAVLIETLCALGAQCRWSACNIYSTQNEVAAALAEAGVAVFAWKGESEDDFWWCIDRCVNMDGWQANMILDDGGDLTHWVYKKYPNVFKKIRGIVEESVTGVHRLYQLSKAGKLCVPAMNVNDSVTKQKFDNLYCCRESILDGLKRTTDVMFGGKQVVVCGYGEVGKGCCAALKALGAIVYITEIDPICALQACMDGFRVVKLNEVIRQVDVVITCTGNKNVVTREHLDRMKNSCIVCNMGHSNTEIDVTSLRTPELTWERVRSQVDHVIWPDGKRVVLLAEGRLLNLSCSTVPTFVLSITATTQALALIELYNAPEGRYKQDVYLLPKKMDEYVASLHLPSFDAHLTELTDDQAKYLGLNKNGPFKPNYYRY
inactive: bafetinib -0.009 | [1] -0.135 | nilotinib 0.006 | [2] 0.029 | dasatinib 0.005 | [3] 0.116 | [4] 0.041 | [5] 0.041 | tipifarnib -0.014 | mubritinib -0.055 | [6] 0.183 | [7] 0.106 | [8] 0.003 | [9] 0.046 | entinostat -0.109 | vorinostat 0.116 | citarinostat -0.017 | silmitasertib 0.188 | [10] -0.002 | [11] 0.253

ADPRHL2 (UniProt Q9NX46)
UniProt Q9NX46, sequence (Q9NX46 whole entry, looked up): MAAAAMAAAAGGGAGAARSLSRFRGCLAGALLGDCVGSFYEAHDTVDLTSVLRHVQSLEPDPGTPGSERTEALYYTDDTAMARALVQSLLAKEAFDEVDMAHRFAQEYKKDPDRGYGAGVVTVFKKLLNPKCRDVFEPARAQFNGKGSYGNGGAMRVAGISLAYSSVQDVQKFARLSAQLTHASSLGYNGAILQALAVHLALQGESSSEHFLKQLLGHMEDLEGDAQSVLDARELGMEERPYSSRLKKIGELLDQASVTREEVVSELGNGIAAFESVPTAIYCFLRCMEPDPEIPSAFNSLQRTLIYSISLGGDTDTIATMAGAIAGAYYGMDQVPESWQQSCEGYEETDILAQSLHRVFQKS
active: mubritinib 0.349
inactive: bafetinib 0.201 | [1] 0.029 | nilotinib 0.013 | [2] 0.164 | dasatinib -0.034 | [3] 0.124 | [4] 0.082 | [5] 0.052 | tipifarnib -0.159 | [6] -0.022 | [7] -0.02 | [8] -0.056 | [9] -0.045 | entinostat 0.027 | vorinostat -0.039 | citarinostat 0.076 | silmitasertib -0.045 | [10] -0.028 | [11] 0.055

ARFRP1 (UniProt Q13795)
inactive: bafetinib 0.025 | nilotinib -0.061 | [2] -0.014 | dasatinib -0.017 | [3] 0.112 | [4] 0.11 | [5] -0.003 | tipifarnib -0.069 | mubritinib -0.019 | [6] 0.167 | [7] 0.108 | [8] -0.173 | [9] 0.067 | entinostat 0.117 | vorinostat 0.054 | citarinostat 0.025 | silmitasertib 0.013 | [10] -0.085 | [11] 0.074
active: [1] 0.327

ACADM isoform 2 (UniProt P11310)
inactive: bafetinib -0.073 | [1] 0.002 | nilotinib -0.013 | [2] 0.025 | dasatinib -0.054 | [3] -0.002 | [4] 0.039 | [5] 0.024 | tipifarnib 0.012 | mubritinib 0.016 | [6] -0.044 | [7] 0.01 | [8] -0.024 | [9] 0.029 | entinostat -0.019 | vorinostat -0.007 | citarinostat 0.037 | silmitasertib -0.032 | [10] -0.101 | [11] 0.009

BYSL (UniProt Q13895)
UniProt Q13895, sequence (Q13895 whole entry, looked up): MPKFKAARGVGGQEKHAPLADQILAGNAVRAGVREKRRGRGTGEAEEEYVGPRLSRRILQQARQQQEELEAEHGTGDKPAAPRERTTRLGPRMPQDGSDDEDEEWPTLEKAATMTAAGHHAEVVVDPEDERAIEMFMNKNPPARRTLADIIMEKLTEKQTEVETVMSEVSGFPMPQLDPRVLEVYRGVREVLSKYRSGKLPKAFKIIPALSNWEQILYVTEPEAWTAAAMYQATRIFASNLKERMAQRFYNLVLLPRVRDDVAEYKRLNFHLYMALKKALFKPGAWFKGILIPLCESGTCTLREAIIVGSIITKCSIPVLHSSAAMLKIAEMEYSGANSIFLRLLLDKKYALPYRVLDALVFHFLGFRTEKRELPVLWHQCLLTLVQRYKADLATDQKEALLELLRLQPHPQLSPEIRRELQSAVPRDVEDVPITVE
inactive: bafetinib 0.118 | [1] 0.034 | nilotinib -0.131 | [2] 0.163 | dasatinib -0.082 | [3] 0.064 | [4] -0.05 | [5] -0.003 | tipifarnib -0.063 | mubritinib 0.062 | [6] -0.012 | [7] 0.053 | [8] -0.052 | [9] 0.062 | entinostat 0.046 | vorinostat 0.058 | citarinostat -0.007 | silmitasertib 0.085 | [10] 0.068 | [11] 0.001

ATP2A3 isoform 2 (UniProt Q93084)
UniProt Q93084, sequence (Q93084 whole entry, looked up): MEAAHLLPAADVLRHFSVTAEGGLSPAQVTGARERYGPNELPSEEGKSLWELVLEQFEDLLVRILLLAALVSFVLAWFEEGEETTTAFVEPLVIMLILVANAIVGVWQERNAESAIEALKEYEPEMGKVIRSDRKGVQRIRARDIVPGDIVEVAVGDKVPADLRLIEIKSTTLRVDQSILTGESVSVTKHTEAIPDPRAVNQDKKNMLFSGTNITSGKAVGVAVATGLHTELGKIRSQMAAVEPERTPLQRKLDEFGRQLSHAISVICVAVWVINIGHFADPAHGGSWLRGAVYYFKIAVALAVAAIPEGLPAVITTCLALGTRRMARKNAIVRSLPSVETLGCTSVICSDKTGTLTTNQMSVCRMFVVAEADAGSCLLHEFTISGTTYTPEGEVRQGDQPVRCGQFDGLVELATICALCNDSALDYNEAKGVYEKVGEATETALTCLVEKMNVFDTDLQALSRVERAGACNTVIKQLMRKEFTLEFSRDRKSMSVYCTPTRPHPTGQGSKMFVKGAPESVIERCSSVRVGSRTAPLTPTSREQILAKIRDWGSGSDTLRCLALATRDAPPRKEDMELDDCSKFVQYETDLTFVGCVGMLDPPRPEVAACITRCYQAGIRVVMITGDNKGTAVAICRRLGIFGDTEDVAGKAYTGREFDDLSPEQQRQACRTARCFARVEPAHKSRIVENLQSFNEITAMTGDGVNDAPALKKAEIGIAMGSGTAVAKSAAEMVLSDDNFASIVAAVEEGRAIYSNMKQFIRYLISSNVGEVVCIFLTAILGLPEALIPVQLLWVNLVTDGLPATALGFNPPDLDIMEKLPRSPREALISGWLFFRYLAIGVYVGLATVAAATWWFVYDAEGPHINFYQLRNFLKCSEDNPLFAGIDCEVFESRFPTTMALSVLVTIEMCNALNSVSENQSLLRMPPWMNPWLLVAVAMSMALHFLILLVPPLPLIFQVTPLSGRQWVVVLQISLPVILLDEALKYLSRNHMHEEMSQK
inactive: bafetinib -0.063 | [1] -0.001 | nilotinib -0.057 | [2] -0.064 | dasatinib -0.005 | [3] 0.058 | [4] -0.014 | [5] 0.076 | tipifarnib 0.025 | mubritinib -0.044 | [6] -0.008 | [7] 0.007 | [8] -0.096 | [9] -0.072 | entinostat 0.035 | vorinostat -0.018 | citarinostat 0.019 | silmitasertib 0.068 | [10] -0.069 | [11] -0.05

ACP1 isoform 2 (UniProt P24666)
inactive: bafetinib 0.037 | [1] 0.036 | nilotinib 0.039 | [2] -0.063 | dasatinib -0.126 | [3] -0.049 | [4] -0.044 | [5] 0.022 | tipifarnib -0.146 | mubritinib 0.042 | [6] 0.048 | [7] -0.018 | [8] -0.086 | [9] -0.041 | entinostat 0.041 | vorinostat 0.159 | citarinostat 0.005 | silmitasertib -0.005 | [10] -0.149 | [11] -0.044

AGPS (UniProt O00116)
UniProt O00116, sequence (O00116 whole entry, looked up): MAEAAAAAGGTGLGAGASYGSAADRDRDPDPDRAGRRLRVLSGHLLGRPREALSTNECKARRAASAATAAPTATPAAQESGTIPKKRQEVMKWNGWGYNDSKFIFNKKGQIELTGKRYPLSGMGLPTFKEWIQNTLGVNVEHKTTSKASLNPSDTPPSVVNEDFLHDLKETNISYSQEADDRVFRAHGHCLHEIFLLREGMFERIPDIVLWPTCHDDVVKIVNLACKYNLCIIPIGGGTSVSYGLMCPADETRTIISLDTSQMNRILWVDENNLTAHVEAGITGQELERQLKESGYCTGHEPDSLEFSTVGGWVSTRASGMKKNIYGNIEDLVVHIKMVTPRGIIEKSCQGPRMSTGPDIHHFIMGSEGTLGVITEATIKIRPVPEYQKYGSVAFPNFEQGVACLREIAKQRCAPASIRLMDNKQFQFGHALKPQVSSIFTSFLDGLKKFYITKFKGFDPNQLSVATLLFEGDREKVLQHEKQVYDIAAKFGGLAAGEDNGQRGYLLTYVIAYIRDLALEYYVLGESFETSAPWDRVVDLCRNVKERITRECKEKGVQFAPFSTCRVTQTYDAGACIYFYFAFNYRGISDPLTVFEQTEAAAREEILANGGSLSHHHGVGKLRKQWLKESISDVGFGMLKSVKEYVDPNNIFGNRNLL
inactive: bafetinib -0.068 | [1] 0.025 | nilotinib 0.039 | [2] -0.012 | dasatinib -0.023 | [3] 0.006 | [4] 0.09 | [5] 0.01 | tipifarnib 0.032 | mubritinib 0.112 | [6] -0.013 | [7] 0.007 | [8] -0.112 | [9] 0 | entinostat 0.023 | vorinostat 0.045 | citarinostat 0.058 | silmitasertib 0.011 | [10] -0.107 | [11] -0.011

ADH5 (UniProt P11766)
UniProt P11766, sequence (P11766 whole entry, looked up): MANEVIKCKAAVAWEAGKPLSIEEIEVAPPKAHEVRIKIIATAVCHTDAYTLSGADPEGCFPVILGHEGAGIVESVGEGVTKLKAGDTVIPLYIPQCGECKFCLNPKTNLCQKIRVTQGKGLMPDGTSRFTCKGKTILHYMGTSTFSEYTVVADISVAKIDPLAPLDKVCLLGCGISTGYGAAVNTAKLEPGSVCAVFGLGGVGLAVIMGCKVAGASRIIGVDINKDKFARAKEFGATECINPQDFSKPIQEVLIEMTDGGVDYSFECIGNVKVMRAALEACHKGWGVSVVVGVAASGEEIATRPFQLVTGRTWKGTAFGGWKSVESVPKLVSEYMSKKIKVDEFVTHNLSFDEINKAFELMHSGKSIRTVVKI
inactive: bafetinib -0.009 | [1] 0.006 | nilotinib -0.013 | [2] 0.023 | dasatinib 0.036 | [3] 0.013 | [4] 0.021 | [5] -0.006 | tipifarnib -0.029 | mubritinib 0.028 | [6] 0.024 | [7] 0.002 | [8] -0.006 | [9] 0.021 | entinostat -0.031 | vorinostat -0.013 | citarinostat 0.015 | silmitasertib -0.026 | [10] -0.03 | [11] -0.016

ACSF3 (UniProt Q4G176)
UniProt Q4G176, sequence (Q4G176 whole entry, looked up): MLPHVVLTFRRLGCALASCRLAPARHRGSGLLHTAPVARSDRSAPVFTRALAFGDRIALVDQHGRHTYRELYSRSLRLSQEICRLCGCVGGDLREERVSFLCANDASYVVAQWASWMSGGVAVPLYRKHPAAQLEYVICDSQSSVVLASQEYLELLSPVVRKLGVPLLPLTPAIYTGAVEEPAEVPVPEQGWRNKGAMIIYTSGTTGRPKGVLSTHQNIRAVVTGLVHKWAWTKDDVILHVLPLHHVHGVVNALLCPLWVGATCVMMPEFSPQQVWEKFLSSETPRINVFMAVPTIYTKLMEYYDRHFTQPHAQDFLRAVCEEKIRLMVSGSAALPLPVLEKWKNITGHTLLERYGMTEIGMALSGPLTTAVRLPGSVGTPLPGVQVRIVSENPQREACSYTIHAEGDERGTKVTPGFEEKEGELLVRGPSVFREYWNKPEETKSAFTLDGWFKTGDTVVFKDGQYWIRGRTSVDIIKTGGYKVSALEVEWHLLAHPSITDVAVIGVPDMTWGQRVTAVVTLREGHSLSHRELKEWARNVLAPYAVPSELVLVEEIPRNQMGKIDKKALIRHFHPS
active: mubritinib -0.433
inactive: bafetinib -0.13 | [1] -0.105 | nilotinib 0.084 | [2] 0.135 | dasatinib -0.073 | [3] 0.022 | [4] -0.278 | [5] -0.02 | tipifarnib 0.062 | [6] -0.016 | [7] -0.073 | [8] -0.098 | [9] -0.184 | entinostat 0.069 | vorinostat 0.007 | citarinostat 0.197 | silmitasertib 0.109 | [10] 0.035 | [11] -0.107

ANXA5 (UniProt P08758)
UniProt P08758, sequence (P08758 whole entry, looked up): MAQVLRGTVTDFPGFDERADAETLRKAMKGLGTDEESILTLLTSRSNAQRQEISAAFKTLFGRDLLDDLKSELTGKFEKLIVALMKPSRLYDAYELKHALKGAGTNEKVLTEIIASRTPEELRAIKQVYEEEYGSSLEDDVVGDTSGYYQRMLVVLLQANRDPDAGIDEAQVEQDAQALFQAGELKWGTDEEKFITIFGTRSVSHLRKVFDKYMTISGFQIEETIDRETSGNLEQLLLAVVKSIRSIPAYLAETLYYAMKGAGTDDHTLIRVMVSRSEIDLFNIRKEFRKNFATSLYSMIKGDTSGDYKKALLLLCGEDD
inactive: bafetinib 0.019 | [1] 0.058 | nilotinib -0.015 | [2] -0.052 | dasatinib -0.079 | [3] 0.006 | [4] 0.017 | [5] 0.025 | tipifarnib -0.061 | mubritinib 0.009 | [6] -0.021 | [7] -0.044 | [8] -0.139 | [9] -0.031 | entinostat 0.055 | vorinostat 0.027 | citarinostat 0.115 | silmitasertib 0 | [10] -0.045 | [11] -0.008

ACSL1 (UniProt P33121)
UniProt P33121, sequence (P33121 whole entry, looked up): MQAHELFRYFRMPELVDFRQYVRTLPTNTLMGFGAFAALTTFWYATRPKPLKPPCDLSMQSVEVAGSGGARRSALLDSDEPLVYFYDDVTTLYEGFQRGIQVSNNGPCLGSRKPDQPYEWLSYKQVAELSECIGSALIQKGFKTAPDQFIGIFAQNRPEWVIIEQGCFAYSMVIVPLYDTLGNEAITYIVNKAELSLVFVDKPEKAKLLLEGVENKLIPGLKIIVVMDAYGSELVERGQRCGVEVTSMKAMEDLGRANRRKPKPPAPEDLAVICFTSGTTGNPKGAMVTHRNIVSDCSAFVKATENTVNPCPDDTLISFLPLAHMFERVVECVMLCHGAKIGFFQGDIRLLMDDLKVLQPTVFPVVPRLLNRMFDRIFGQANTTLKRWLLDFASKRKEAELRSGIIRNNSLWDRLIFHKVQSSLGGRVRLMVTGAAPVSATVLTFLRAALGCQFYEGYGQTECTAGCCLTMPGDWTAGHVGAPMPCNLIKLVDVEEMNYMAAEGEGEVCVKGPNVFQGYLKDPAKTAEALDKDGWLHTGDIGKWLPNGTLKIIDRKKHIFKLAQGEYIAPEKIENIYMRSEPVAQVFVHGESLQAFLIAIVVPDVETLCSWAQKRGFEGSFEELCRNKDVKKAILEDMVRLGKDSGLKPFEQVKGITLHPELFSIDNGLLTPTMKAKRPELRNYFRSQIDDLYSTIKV
inactive: bafetinib -0.178 | [1] -0.004 | nilotinib -0.003 | [2] -0.07 | dasatinib -0.076 | [3] -0.013 | [4] 0.027 | [5] 0.024 | tipifarnib -0.015 | mubritinib -0.009 | [6] -0.058 | [7] -0.015 | [8] -0.091 | [9] -0.003 | entinostat -0.034 | vorinostat 0.004 | citarinostat 0.071 | silmitasertib 0.029 | [10] -0.038 | [11] -0.022

ACSM3 (UniProt Q53FZ2)
active: mubritinib -0.343
inactive: bafetinib 0.009 | [1] -0.061 | nilotinib -0.015 | [2] 0.002 | dasatinib -0.185 | [3] 0.028 | [4] 0.012 | [5] 0.128 | tipifarnib 0.002 | [6] 0.017 | [7] 0 | [8] 0.021 | [9] -0.125 | entinostat 0.009 | vorinostat 0.122 | citarinostat 0.122 | silmitasertib 0.06 | [10] -0.134 | [11] -0.094
